In PubChem BioAssay (NCATS) one finds Potency data, which are given here for 14 compounds.

Results filed as inconclusive are left out. Where a call stands in place of a potency, no number is given. The source made the active and inactive calls. Calls follow the shape of the dose curve; as a rule, active = well fitted curve in the direction sought with a large enough effect; inconclusive = small, poorly fitted or top-dose-only effect, or another doubt; inactive = no such curve, though single readings can be large; an effect the other way counts as inactive or inconclusive.

In assay [1] the target is Aldehyde dehydrogenase, mitochondrial (Homo sapiens) (UniProt P05091). The assay can be described thus: qHTS for Inhibitors of the Aldehyde Dehydrogenase Family (ALDH2) Primary screen (AID 2061308). Also: nearly all actives have a fitted effect of over 55% in size.
Assay [2] deals with Retinaldehyde dehydrogenase 3 (Homo sapiens) (UniProt P47895). The assay can be described thus: qHTS for Inhibitors of the Aldehyde Dehydrogenase Family (ALDH1A3) Primary screen (AID 2061315).

Regarding `Fc1cc(Nc2nc(-c3ccncc3)nc3ccccc23)ccc1-c1cn[nH]c1`, the Potency entry in assay [1] and in assay [2] was “inactive” throughout.

In the case of `O=C(OCC#CCSc1nnc(-c2cccc3ccccc23)o1)c1sccc1Cl`, the Potency entry in assay [1] and in assay [2] was “inactive” each time.

As for `COc1cccc(C2c3c(ncn(CCN4CCOCC4)c3=N)Oc3ccc4ccccc4c32)c1` (stereo not drawn), the Potency entry in assay [1] and in assay [2] was “inactive” throughout.

As for `CCCCCCNC(=O)Nc1nnc(-c2ccncc2)s1`, the Potency result in assay [1] and in assay [2] was “inactive” each time.

On to `COc1cc(C2CC(=O)Nc3c2cc(Br)c2ccccc32)cc(OC)c1OC` (stereo not drawn), for which the Potency entry in assay [1] and in assay [2] was “inactive” in each case.

Take `Cc1nc(NCc2ccccc2)c2nc(-c3ccccc3)n(CCCN3CCOCC3)c2n1`: the Potency entry in assay [1] and in assay [2] was “inactive” each time.

`O=C(Nc1ccc(S(=O)(=O)Nc2nccs2)cc1)c1cc(-c2ccccc2)nc2ccccc12`: the Potency result in assay [1] and in assay [2] was “inactive” throughout.

Consider `c1ccc(-c2cnc(Nc3ccc(OCCN4CCCC4)cc3)s2)cc1`, for which the Potency entry in assay [1] and in assay [2] was “inactive” throughout.

As for `COc1cc(O)c(C(CC(=O)N2CCC(Cc3ccccc3)CC2)c2ccc(OC)c(OC)c2)c(OC)c1` (stereo not drawn), the Potency entry in assay [1] and in assay [2] was “inactive” each time.

Consider `C[C@H]1CC[C@@]2(OC1)O[C@H]1CC3C4CC[C@H]5C[C@@H](O)CC[C@]5(C)C4=CC(=O)[C@]3(C)[C@H]1[C@@H]2C` (stereo partly drawn), for which the Potency entry in assay [1] and in assay [2] was “inactive” each time.

As for `Cc1c(P(=S)(c2ccccc2)c2ccccc2)c2ccccc2n1C(=O)NCc1ccccc1`, the Potency result in assay [1] and in assay [2] was “inactive” each time.

For the compound `O=C(CN1C(=O)N/C(=C\c2cn(-c3cccc(C(=O)O)c3)cn2)C1=O)Nc1ccc(Cl)cc1`, the Potency result in assay [1] and in assay [2] was “inactive” throughout.

As to `Cc1nnc(-c2cnn(C)c2N)n1CCc1cccs1`, the Potency result in assay [1] and in assay [2] was “inactive” throughout.

Consider `CCOC(=O)c1c(/C=N/Nc2ccccc2)c2sc(C)cc2n1C`, for which the Potency entry in assay [1] and in assay [2] was “inactive” in each case.
